# FBW7 activator: human FBW7 E3 ligase activation, primary screen | Q969H0 | AlphaScreen FBW7–phospho-cyclin E peptide binding, activator screen | normalized activity (activation), % at 26.1 µM | 650,000 compounds, 0.13% hits; in the data active means normalized activity above about 1.9%;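 further: purified mutant Fbw7 with reduced substrate affinity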
# Target sequence (Q969H0 whole entry, looked up): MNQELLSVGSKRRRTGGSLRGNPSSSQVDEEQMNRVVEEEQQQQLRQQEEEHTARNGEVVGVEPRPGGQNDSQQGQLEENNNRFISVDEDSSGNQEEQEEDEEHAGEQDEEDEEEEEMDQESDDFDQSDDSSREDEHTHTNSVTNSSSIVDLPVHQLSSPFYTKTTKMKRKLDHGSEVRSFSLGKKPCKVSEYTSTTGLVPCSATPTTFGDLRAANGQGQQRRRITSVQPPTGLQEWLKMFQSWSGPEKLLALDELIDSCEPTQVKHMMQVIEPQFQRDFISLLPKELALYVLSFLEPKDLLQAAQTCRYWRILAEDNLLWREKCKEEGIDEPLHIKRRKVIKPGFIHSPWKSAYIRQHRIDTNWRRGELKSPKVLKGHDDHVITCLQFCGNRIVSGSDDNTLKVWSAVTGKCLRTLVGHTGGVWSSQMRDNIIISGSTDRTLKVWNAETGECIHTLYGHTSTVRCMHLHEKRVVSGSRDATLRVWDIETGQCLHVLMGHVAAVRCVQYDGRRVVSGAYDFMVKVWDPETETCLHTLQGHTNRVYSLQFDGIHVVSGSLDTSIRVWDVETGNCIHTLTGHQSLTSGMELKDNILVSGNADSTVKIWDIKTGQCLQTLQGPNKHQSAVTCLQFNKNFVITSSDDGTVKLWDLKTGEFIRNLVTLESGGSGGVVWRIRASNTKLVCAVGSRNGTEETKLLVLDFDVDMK
# MITF inh: inhibitors of human MITF. O75030. AlphaScreen MITF homodimerization, bead proximity signal. inhibition, % at 2.6 µM. 650,000 compounds, 0.91% hits; in the data active means inhibition above about 50%;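 further: 0% = vehicle wells with protein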
# TEAD-YAP inh: TEAD-YAP interaction inhibition; AID 1259422; 640,000 compounds, 1.4% hits; HEK-TIYL cells, TEAD-Gal4/YAP UAS-luciferase luminescence; inhibition, % at 9.12 µM; in the data active means inhibition above about 32%;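 further: 0% = median of test compound wells and 100% = reference inhibitor wells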
# GPR151 activ: activates the human receptor GPR151. Q8TDV0. PathHunter beta-arrestin GPR151 cells, luminescence. activation, % at 11.2 µM. 650,000 compounds, 1% hits. AID 1508602; in the data active means activation above about 4.9%;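 further: 0% = median of compound wells and 100% = cells with positive control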
# GPR151 confirm: confirmation of human GPR151 activators; shares compounds with GPR151 activ; GPR151 PathHunter beta-arrestin cells, luminescence, 90 min; % of EA-reagent control over plate median; activation, % at 11.2 µM; 6,700 tested, under 10 active; AID 1508609;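 active means mean percent activation across replicates above the confirmation screen cutoff of 4.91%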
# GPR119 ag: activates human GPR119 in a GPR151 counter-screen. 6,700 compounds, 0.3% hits. shares compounds with GPR151 activ. activation, % at 11.2 µM. GPR119 PathHunter beta-arrestin cells, luminescence, 90 min; 0 = compound-well median, 100 = enzyme-acceptor control;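 active means mean percent activation in the counterscreen above 29.09%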;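 further: counterscreen on off-target GPR119 to flag nonselective hits from the GPR151 activator screen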
# * = called active by the depositor; x = no result shown. The list is not random: actives were taken first. Their share in the collection is about 3.4%.
SMILES,FBW7 activator,MITF inh,TEAD-YAP inh,GPR151 activ,GPR151 confirm,GPR119 ag
O=C(Nc1cccnc1)c1cccs1,0,-2,40*,8.9*,-1,-9
COc1cccc(/C=N\NC(=O)c2cc(C(C)(C)C)[nH]n2)c1O,-1,22,69*,5.8*,1,4
CCCN(Cc1cccs1)C(=O)NCc1ccccc1,0,5,-5,8.1*,0,-12
Cc1cc(C)cc(OCc2nnc(SCC(=O)Nc3nc(C)cs3)o2)c1,0,5,-33,1,x,x
O=C(CCCCC(=O)Nc1ccc2c(c1)OCCO2)Nc1ccc2c(c1)OCCO2,0,2,9,5.1*,0,-3
COc1ccc2o/c(=N\NC(=O)c3ccccc3Nc3ccccc3)c(C(N)=O)cc2c1,0,-11,13,22*,-1,-14
CC(C)Oc1ccc(C(=O)NC(=S)N2CCOCC2)cc1,0,2,-17,13*,1,15
CC(=O)Nc1ccc(N=Cc2c(C)[nH]n(-c3ccccc3C)c2=O)cc1,0,-10,-3,1,x,x
O=C(Nc1ccc(-c2nc3ccc(-c4nc5ccccc5o4)cc3[nH]2)cc1)C1CCCCC1,0,17,-5,4.9*,1,16
O=C1C=C(NNS(=O)(=O)c2ccccc2)CC(c2ccccc2)C1 (centres undefined),0,-2,5,1,x,x
Cc1nc2sccn2c1-c1csc(Nc2ccc(N)cc2)n1,0,18,0,-1,x,x
Cn1c(SCC(=O)N/N=C/c2ccc(F)cc2)nc2ccccc21,0,12,0,0,x,x
O=C(CN1CCC(O)(c2ccccn2)CC1)Nc1ccc2c(c1)CCC2,0,5,5,0,x,x
CC1CC(Nc2ccccc2)c2ccccc2N1C(=O)c1cccc(Cl)c1 (centres undefined),0,0,4,3,x,x
Cc1nc2c(C(=O)N3CCCC3)cnn2c(C)c1Cc1cccc(Cl)c1,0,15,-14,5.5*,1,14
O=C(O)c1ccc(CNc2c(N3CCCCC3)c(=O)c2=O)cc1,0,1,-6,7.5*,0,-1
C[C@@H]1CC[C@H]2C(=O)O[C@@H](COc3ccc(C(C)(C)C)cc3)CN2[C@H]1c1ccc(Br)cc1,0,12,x,5.3*,1,-11
CC(=O)N1CCSc2cc(S(=O)(=O)NC3CCCCCCC3)ccc21,0,7,30,-1,x,x
CC1=C(NCc2ccccc2)CCC1=O,0,12,7,6.0*,-1,-4
COc1ccc(C2Nn3c(C)nnc3SC2C(=O)N2CCCC2)cc1Br (centres undefined),0,10,6,5.1*,0,-5
Cc1ccc(S(=O)(=O)Oc2ccccc2C=O)cc1,0,-17,-8,0,x,x
CC(=O)Oc1ccc(C(=O)Nc2cccc(C(=O)NC(C)(C)C)c2)cc1,0,-1,12,2,x,x
Cc1nc2c(sc3nc(CC(C)C)ccc32)c(=O)o1,0,-7,-2,0,x,x
Cn1c(=O)c(=O)n(C)c2cc(S(=O)(=O)CCC(=O)NCc3ccco3)ccc21,0,6,5,-2,x,x
CCOC(=O)CSc1nnc(CSc2ncccn2)n1-c1ccccc1,0,9,-6,11*,1,4
SMILES,FBW7 activator,MITF inh,TEAD-YAP inh,GPR151 activ,GPR151 confirm,GPR119 ag
CC(C)n1cnc2c(NCc3ccccc3)nc(-c3ccc(N4CCOCC4)nc3)nc21,0,3,5,-2,x,x
c1ccc(N=C2NN=C(c3ccccc3)CS2)cc1,0,-7,-36,1,x,x
COc1cccc(NC(=O)NNC(=O)c2cc3occc3[nH]2)c1,0,9,0,5.0*,0,9
COCCN1CC(CNC(=O)c2cc(COc3ccc(F)cc3Cl)on2)CC1=O (centres undefined),0,7,2,9.8*,-1,-10
O=[N+]([O-])c1ccccc1OCCOCCn1cncn1,0,3,-3,0,x,x
O=C(CSc1nnnn1C1CCCCC1)N1CCCCC1,0,-20,-47,5.0*,-1,-7
CC(C)Cc1nnc(-c2cc3ccccc3n2CC(=O)N2CCc3ccccc32)o1,0,6,2,5.0*,-1,-12
COc1ccc([N+](=O)[O-])cc1NC(=O)/C=C/c1ccc(F)cc1,0,12,19,8.8*,0,-15
CCOC(=O)c1[nH]c(C)c(C(=O)Nc2ccccc2F)c1C,1,13,30,-2,x,x
CCc1ccc(OCC(=O)N/N=C/c2ccccc2O)cc1,0,-20,-1,0,x,x
CN(C)c1ccc(/C=N/NS(=O)(=O)c2ccc(C(C)(C)C)cc2)cc1,0,1,1,0,x,x
COc1cc(OC)c(C(=O)OCC#N)cc1OC,0,1,6,5.7*,0,4
CC(C)C1Oc2ccccc2N(CC(=O)NCCCN2C(C)CCCC2C)C1=O (centres undefined),0,18,12,5.0*,0,-3
COc1cc(CN2CCN(c3ccccn3)CC2)cc(Br)c1O,0,42,6,-1,x,x
O=C1N(Cc2cccc(Cl)c2)C[C@@H]2C[C@@H](c3ccc(OCCO)cc3)N3CCC[C@@]123,0,12,5,-1,x,x
CCc1ccc(OCC(=O)Nc2cccc(C)n2)c(Br)c1,0,2,-19,-1,x,x
COc1ccc(C(=O)NNC(=O)c2ccc(NC(=O)c3ccc(OC)cc3)cc2)cc1,0,9,12,1,x,x
c1ccc2c(c1)OCC(c1nc3ncc(-c4ccncc4)cc3[nH]1)O2 (centres undefined),0,9,3,0,x,x
CC(=O)c1ccc(N2CCN(Cc3ccc(C)s3)CC2)cc1,0,36,-1,1,x,x
Cc1ccc(S(=O)(=O)NC(=O)N2c3ccccc3CCc3ccccc32)cc1,0,-4,-1,7.4*,-1,-13
O=C1CSC(c2ccc(Cl)cc2)N1Cc1cn2ccccc2n1 (centres undefined),0,-8,5,5.0*,0,-2
O=S(=O)(c1cccc2cnccc12)N1CCCN(S(=O)(=O)c2cccc3cnccc23)CC1,0,-4,-1,-1,x,x
CCCCN1C(=O)SC(Nc2ccc(F)cc2)C1=O (centres undefined),0,6,3,8.2*,-2,-7

# Screens: PubChem, The Scripps Research Institute Molecular Screening Center
